MCF10A rerep = A quantitative high throughput screen for small molecules that induce DNA re-replication in MCF 10a normal breast cells; MCF 10A DNA re-replication, Hoechst nuclear intensity, 48 h; AID 624296, 2012; Potency, µM (doses to about 46.1 µM), most hits filed as activators; 2.9% of 350,000 active; also: nearly all actives have a fitted effect of over 50% in size
HT1080 IDH1KD tx = qHTS for induction of synthetic lethality in tumor cells producing 2HG: qHTS for the HT-1080-IDH1KD cell line; AID 686971, 2013; Potency, µM (top dose mostly 46.1 µM), hits mostly cytotoxic; 2% of 360,000 active; HT-1080 IDH1 knockdown viability, ATP luminescence, 48 h
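IDH1KD HT-1080 cells, 750/well, RPMI + 5% FBS; compound pinned after 2 h settling; 48 h, 37 °C; CellTiter-Glo luminescence; % activity normalised to DMSO and no-cell wells; curves fitted, classed by r2 and efficacy.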
HT1080-NT tox = qHTS for induction of synthetic lethality in tumor cells producing 2HG: qHTS for the HT-1080-NT fibrosarcoma cell line | Potency, µM (top dose mostly 46.1 µM), usual class: cytotoxic | AID 686970, 2013 | HT-1080-NT fibrosarcoma viability, CellTiter-Glo ATP luminescence, 48 h | 1.6% of 360,000 active;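 also: NT is the 2HG producing partner of a matched IDH1 knockdown line; nearly all actives have a fitted effect of over 55% in size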
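Viability of the 2HG-overproducing fibrosarcoma line after 48 hours of compound exposure at 37 degrees C was determined by luminescence with CellTiter-Glo, and concentration-effect curves were then fitted and categorized.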
SW480 rerep = A quantitative high throughput screen for small molecules that induce DNA re-replication in SW480 colon adenocarcinoma cells. SW480 DNA re-replication, Hoechst DNA content imaging, 48 h. Potency, µM (titrated, usually from 46.1 µM), usual class: activators. 1.8% of 340,000 active. AID 624297, 2012; also: nearly all actives have a fitted effect of over 55% in size
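Quantitative HTS format with DMSO vehicle controls; 48 hr drug incubation at 37 C, then 40 min Hoechst staining and scanning imager measurement at 405 nm excitation.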
KB-V1 MDR tox = qHTS assay for MDR1-selective chemotherapeutics: Primary screen using the drug-selected MDR subline cells KB-V1. KB-V1 MDR cells viability, CellTiter-Glo, 72 h. Potency, µM (doses to about 46.1 µM), most hits filed as cytotoxic. 3.4% of 400,000 active. AID 1347076, 2019; also: nearly all actives have a fitted effect of over 60% in size
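Drug-selected KB-V1 cells, grown in DMEM lacking phenol red with 10% FBS, receive compound titrations; after three days at 37 degrees C, surviving cell ATP is quantified by CellTiter-Glo luminescence and responses normalized and curve-fitted.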
KB-3-1 tox = qHTS assay for MDR1-selective chemotherapeutics: Primary screen using the parental adenocarcinoma cell KB-3-1 | 1.4% of 400,000 active | AID 1347075, 2019 | KB-3-1 viability, CellTiter-Glo ATP luminescence, 72 h | Potency, µM (series often up to 46.1 µM), usual class: cytotoxic; also: nearly all actives have a fitted effect of over 60% in size
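Here the drug-naive KB-3-1 line serves as comparator for MDR sub-line selectivity; cells received compound titrations, 72 h at 37 °C, then CellTiter-Glo readout.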
Numbers stand for hits; - = inactive; ? = inconclusive; . = no result shown; [ ] = another dose, or the depositor's remark. In the library only some 7.9% were active in any assay of this set; here they are far more common. Calls follow the shape of the dose curve; as a rule, active = well fitted curve in the direction sought with a large enough effect; inconclusive = small, poorly fitted or top-dose-only effect, or another doubt; inactive = no such curve, though single readings can be large; an effect the other way counts as inactive or inconclusive.

SMILES	MCF10A rerep	HT1080 IDH1KD tx	HT1080-NT tox	SW480 rerep	KB-V1 MDR tox	KB-3-1 tox
Cc1nc2c(-c3ccccc3)c(C)nn2c(C)c1CC(=O)O	14.6µM	-	-	-	-	-
CC12CCC3c4ccc(O)cc4CCC3C1CC(O)C2O (centres undefined)	-	-	-	-	?	-
Cc1ccc(S(=O)(=O)c2cn(Cc3ccc(F)cc3)c3cc(N4CCCC4)c(F)cc3c2=O)cc1	.	.	.	.	-	-
Cc1ccc2cc(CCNC(=O)c3ccc(Br)o3)c(=O)[nH]c2c1	-	-	-	-	18µM	?
Cc1cccc2c(C(=O)N3CCN(c4ccccc4)CC3)cc(-c3ccncc3)nc12	7.3µM	1.3µM	1.3µM	6.5µM	3.7µM	4.1µM
CCc1cccc(C)c1NC(=O)CCCn1nc(C)c2sc3ccccc3c2c1=O	.	.	.	.	-	-
COc1ccccc1N1CCN(C(=O)Cn2ncc3c([nH]c4ccccc43)c2=O)CC1	-	-	-	-	-	-
COCCn1c(-c2ccc(Br)cc2)csc1=Nc1cccnc1	-	-	-	-	?	14.6µM
COc1ccc(C)cc1-n1c(SCC(=O)Nc2cc(C)on2)nc2ccccc2c1=O	-	-	-	-	18µM	?
COc1ccc(C(=O)NCCc2ccccn2)cc1S(=O)(=O)Nc1ccc(Br)cc1	-	-	-	-	?	-
Nc1nonc1-c1nc2ccccc2n1Cc1cccc(Cl)c1	.	.	.	.	-	-
CCN=C1S/C(=C\c2sccc2C)C(=O)N1CC	-	-	-	-	13µM	?
Cc1ccc(C(=O)NCC(c2ccco2)S(=O)(=O)c2cccs2)cc1C (centres undefined)	.	.	.	.	-	-
O=C1c2ccccc2-c2onc3ccc(Oc4ccccc4)c1c23	?	4.11µM	-	-	23.1µM	?
Cc1cc([N+](=O)[O-])nn1CCCC(=O)N1CCN(c2ccc(F)cc2)CC1	-	-	-	-	18µM	-
COc1cc(C(=O)Nc2ccc(S(=O)(=O)N3CCc4ccccc43)cc2)cc(OC)c1OC	-	-	-	-	5.8µM	?
CC1CCCC(NC(=O)COC(=O)COc2ccc(C#N)cc2)C1C (centres undefined)	-	-	-	-	-	-
Cn1c(=O)oc2cc(S(=O)(=O)N3CCCC(C(=O)N4CCN(c5ccc(F)cc5)CC4)C3)ccc21 (centres undefined)	.	.	.	.	-	-
FC(F)(F)c1cc(-c2ccccc2)nc2ncnn12	-	-	-	-	-	-
COc1ccc(/C=N/n2cnc3scc(-c4cccs4)c3c2=O)cc1OC	-	-	-	-	-	-
Cc1c(NC(=O)c2ccc(COc3ccc4ccccc4c3)o2)c(=O)n(-c2ccccc2)n1C	-	-	-	-	7.3µM	21µM
Cc1ccc2nc(-c3cccc(NS(C)(=O)=O)c3)cc(-c3ccccc3)c2c1	?	-	-	?	18µM	?
Cc1cc(NC(=O)/C=C/c2ccc(F)cc2)n(-c2nc3ccccc3[nH]2)n1	?	-	-	-	-	-
O=C(/C=C/c1cc(Br)ccc1F)Nc1cccnc1	-	-	-	-	-	-
Cc1cccc2c(C(=O)N3CCN(c4ccccn4)CC3)cc(-c3cccc(Br)c3)nc12	-	?	-	16µM	?	?
SMILES	MCF10A rerep	HT1080 IDH1KD tx	HT1080-NT tox	SW480 rerep	KB-V1 MDR tox	KB-3-1 tox
CC1(C)Cc2c(sc3nc[nH]c(=O)c23)CO1	-	-	-	5.2µM	-	-
COc1ccc(-c2cnc3c(NC(C)=O)cc(-c4cccc(C(=O)NCCN(C)C)c4)cn23)cc1OC	.	33µM	?	.	-	-
COC(CN(C(=O)CCl)C(C(=O)NC1CCCCC1)c1ccc(Cl)cc1)OC (centres undefined)	-	-	-	-	?	?
COC(=O)[C@]12CCCCC=C1N(Cc1cccc3ccccc13)C(=O)[C@H](CC(=O)NCc1ccc(OC)c(OC)c1)C2	.	?	?	.	?	5.8µM
Cc1ccc(C(=O)C2CCN(C(=S)NCCCOC(C)C)CC2)cc1	-	-	-	15µM	-	-
COc1cccc(NC(=O)Nc2cccn(Cc3ccc(C)cc3)c2=O)c1	?	?	-	-	?	?
CCCCCCCCN1C(=O)[C@H](CC(=O)NCc2cccc3ccccc23)C[C@@]2(C(=O)OCC)CCC=C12	.	?	?	.	?	-
CCCCCCSc1cc(C)nc2ncnn12	-	-	-	-	-	-
COc1cccc(NC(=O)c2cccc(OC)c2OC)c1	-	-	-	-	-	-
CC(=O)[C@@H]1[C@@H](C(=O)c2ccccc2)[C@]2(C(=O)Nc3ccccc32)[C@H]2C=Cc3cc(F)ccc3N12	21µM	-	-	?	?	?
Cc1ccc(OCC(=O)Nc2ccc3c(c2)nc(CCN2CCN(c4ccccn4)CC2)n3C)cc1	.	20.6µM	20.6µM	.	-	-
O=C(N/N=C/c1cccnc1)c1cccc(Cl)c1	-	-	-	-	?	-
COc1ccc(-n2c(Cc3ccccc3)nnc2SCC(=O)N2CCCc3ccccc32)cc1	-	-	-	-	-	-
CCS(=O)(=O)c1ncc(Cl)c(C(=O)Nc2ccc(C)cc2)n1	5.8µM	14.6µM	18.4µM	3.66µM	-	?
COc1ccc(-c2[nH]n(-c3ccc([N+](=O)[O-])cc3)c(=O)c2C=NCc2ccc(F)cc2)cc1	?	-	-	-	-	-
S=C(Nc1ccc(Oc2ccc(NC(=S)NC3CCCCC3)cc2)cc1)NC1CCCCC1	-	-	-	-	16µM	?
CCn1c(SCC(=O)Nc2nc(-c3ccccc3)cs2)nnc1-c1ccccc1	-	?	?	-	18µM	-
COc1ccc(CNCCC(c2ccc(F)cc2)c2ccc(OC)cc2)cc1 (centres undefined)	?	21µM	21µM	?	?	23µM
